Assay results as given in PubChem BioAssay (NCATS).
Results filed as inconclusive are left out. Entries that show only a call come without a potency. Values without a mark were called inactive. The source made the active and inactive calls. Calls follow the shape of the dose curve; as a rule, active = well fitted curve in the direction sought with a large enough effect; inconclusive = small, poorly fitted or top-dose-only effect, or another doubt; inactive = no such curve, though single readings can be large; an effect the other way counts as inactive or inconclusive.

How the values were obtained:
Tov-21-G = experiment: Primary qHTS to identify gynecologic anti-cancer compounds using libraries of approved drugs and bioactive compounds (AID 1345084); details: Gynecologic cancer cell panel viability, ATPlite luminescence, 48 h; series mostly up to 57.5 µM; also: nearly all actives have a fitted effect of over 55% in size
Procedure, shortened: (§1)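 In this quantitative HTS, cell killing is estimated from loss of ATP-dependent luciferase light. Cells see five compound concentrations over a 48 h exposure.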

Tov112D = experiment: as above; details: Gynecologic cancer cell panel viability, ATPlite luminescence, 48 h; series mostly up to 57.5 µM
Procedure, shortened: as §1

[1] = qHTS assay to identify inhibitors of the type 1 interferon - major histocompatibility complex class I in skeletal muscle: Counter screen cell viability and HiBit confirmation (AID 1347412); details: iHSKM muscle cells + IFN-b, HiBiT or CellTiter-Glo, 24 h; for activity change, negative = inhibition: Viability, at 45.9 µM (top of the series); as to all read-outs here: nearly all actives have a fitted effect of over 60% in size
Procedure, shortened: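 After 24 h with human IFN-beta (4 ng/ml) and compound titrations (top 46 uM final, 1:3, 12 points), HLA-B HiBit myoblasts were lysed for either Nano-Glo HiBiT luminescence or CellTiter Glo viability on paired plates.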
Potency is read from the fitted curve at half-maximal effect.

In the case of `O=C(Nc1ccc(N(Cc2ccsc2)C(=O)Cn2nnc3ccccc32)cc1)C1CC1`, the Potency (Tov-21-G) is reported as “inactive” and the Potency (Tov112D) is reported as “inactive”.
In the case of `C=C1C(=O)O[C@@H]2/C=C(\CO)CC/C=C(/C=O)C[C@@H](O)[C@@H]12`, the Potency (Tov-21-G) is reported as 14.1 µM (active) and the Potency (Tov112D) is reported as “inactive”.
With `CN1CCC(c2cn(C)c3ccc(OS(=O)(=O)c4c(F)cccc4F)cc23)CC1` the Potency (Tov-21-G) was “inactive” and the Potency (Tov112D) was “inactive”.
In the case of `CCCc1cc2c(N3CCN(C4=NCC(C)(C)S4)CC3)ncnc2s1`, the Potency (Tov-21-G) is reported as “inactive” and the Potency (Tov112D) is reported as “inactive”.
For `CC[C@@H]1C[C@]1(NC(=O)[C@@H]1C[C@@H]2CN1C(=O)[C@H](C(C)(C)C)NC(=O)OCC(C)(C)CCCCc1cccc3c1CN(C3)C(=O)O2)C(=O)NS(=O)(=O)C1CC1`, the Potency (Tov-21-G) was “inactive” and the Potency (Tov112D) was “inactive”.
For `CC(C)(C)c1ccc(NC(=O)N2CCN(c3ncccc3Cl)CC2)cc1`, the Potency (Tov-21-G) was “inactive” and the Potency (Tov112D) was “inactive”.
With `O=C(O)C1=CO[C@@H](O[C@@H]2O[C@H](CO)[C@@H](O)[C@H](O)[C@H]2O)[C@@H]2C(CO)=CC[C@H]12` the Potency (Tov-21-G) was “inactive” and the Potency (Tov112D) was “inactive”.
`CC1(C)CC[C@]23CO[C@@]4(CCC5[C@@]6(C)CC[C@H](O[C@@H]7OC[C@H](O[C@@H]8O[C@H](CO)[C@@H](O)[C@H](O)[C@H]8O[C@@H]8OC[C@@H](O)[C@H](O)[C@H]8O)[C@H](O)[C@H]7O)[C@@](C)(CO)C6CC[C@@]5(C)[C@]4(C)CC2=O)[C@@H]3C1` (stereo not given in full) gave an activity change, negative = cytotoxicity (Tov-21-G) of -3.45% [at 11.6 µM] and an activity change, negative = cytotoxicity (Tov112D) of 1.26% [at 11.6 µM].
For `C[C@@H]1O[C@@H](O[C@H]2[C@@H]3C=CO[C@@H](O[C@@H]4O[C@H](CO)[C@@H](O)[C@H](O)[C@H]4O)[C@@H]3[C@@]3(CO)O[C@@H]23)[C@H](O)[C@H](OC(=O)/C=C/c2ccccc2)[C@H]1O`, the Potency (Tov-21-G) was “inactive” and the Potency (Tov112D) was “inactive”.
In the case of `CC1(C=O)CCCC2(C)C1CCC13CC(CO)C(CCC12)C3` (stereo not given), the Potency (Tov-21-G) is reported as “inactive” and the Potency (Tov112D) is reported as “inactive”.
With `Cc1cccc(CC(=O)N2CCc3c2ccc(-c2cn(C)c4ncnc(N)c24)c3F)n1` the Potency (Tov-21-G) was “inactive” and the Potency (Tov112D) was “inactive”.
For `CC1CCCC(O)CCC/C=C/c2cc(OS(=O)(=O)O)cc(O)c2C(=O)O1` (stereo not given), the Potency (Tov-21-G) was “inactive” and the Potency (Tov112D) was “inactive”.
With `CCN(Cc1ccccc1)C(=O)Cn1c(=O)n(C)c2cnc(-c3ccccc3)nc21` the Potency (Tov-21-G) was “inactive” and the Potency (Tov112D) was “inactive”.
In the case of `CC(C)Nc1nc(Nc2ccccc2)nc(-c2ccccc2)n1`, the Potency (Tov-21-G) is reported as “inactive” and the Potency (Tov112D) is reported as “inactive”.
With `CC#C[C@@H](CC(=O)O)c1ccc(OCc2ccc(CN3CCC4(C=Cc5ccccc54)CC3)s2)cc1` the Potency (Tov-21-G) was “inactive” and the Potency (Tov112D) was “inactive”.
For `Cc1ccc(-c2c(C(=O)CCl)n(CCCO)c3ncnc(N)c23)cc1`, the Potency (Tov-21-G) was “inactive” and the Potency (Tov112D) was “inactive”.
In the case of `COCC(c1ccc(C(F)(F)F)cc1)N1CCN(C2(C)CCN(C(=O)c3c(C)ncnc3C)CC2)CC1C` (stereo not given), the Potency (Tov-21-G) is reported as “inactive” and the Potency (Tov112D) is reported as “inactive”.
With `C=CC1(C)CC(O)C(C(=C)C(=O)OC)C(O)C1C(=C)CO` (stereo not given) the Potency (Tov-21-G) was “inactive” and the Potency (Tov112D) was “inactive”.
With `CC(C)=C[C@@H]1[C@H](CO[C@@H]2O[C@H](CO)[C@@H](O)[C@H](O)[C@H]2O)C1(C)C` the Potency (Tov-21-G) was “inactive” and the Potency (Tov112D) was “inactive”.
With `O=C1COC2(CCN(S(=O)(=O)c3ccc(-c4ccc5cccnc5c4)cc3)CC2)CN1C1CC1` the Potency (Tov-21-G) was “inactive” and the Potency (Tov112D) was “inactive”.
For `COc1cc2ncnc(Nc3cccc(I)c3)c2cc1OC`, the Potency (Tov-21-G) was “inactive” and the Potency (Tov112D) was “inactive”.
For `O=C(Nc1ccc(-c2ccc(Cl)c(Cl)c2)cc1)C1=C(O)c2ccccc2S(=O)(=O)N1`, the Potency (Tov-21-G) was “inactive” and the Potency (Tov112D) was “inactive”.
For `CN1CCN(c2ccc(-c3cccc(CN4CCOCC4)c3)cc2NC(=O)c2c[nH]c(=O)cc2C(F)(F)F)CC1`, the Potency (Tov-21-G) was “inactive” and the Potency (Tov112D) was “inactive”.
In the case of `COc1cc(C[C@H]2C(=O)OC[C@@H]2Cc2ccc(OC)c(OC)c2)ccc1O`, the Potency (Tov-21-G) is reported as “inactive” and the Potency (Tov112D) is reported as “inactive”.
For `CCOc1ccc(S(=O)(=O)N2CCCCCC2)c2ccccc12`, the Potency (Tov-21-G) was “inactive” and the Potency (Tov112D) was “inactive”.
In the case of `CCC(C)C(=O)OC1C(C)C2(O)C(C=C(CO)CC3(O)C(=O)C(C)=CC32)C2C(C)(C)C12OC(=O)C(C)C` (stereo not given), the Potency (Tov-21-G) is reported as “inactive” and the Potency (Tov112D) is reported as “inactive”.
In the case of `C=C1C(=O)O[C@H]2C[C@@H](C)[C@@H]3CCC(=O)[C@@]3(C)C[C@H]12`, the Potency (Tov112D) is reported as “inactive”.
In the case of `COc1cc2c(cc1-c1c(C)noc1C)ncc1[nH]c(=O)n(C(C)c3ccccn3)c12` (stereo not given), the Potency (Tov112D) is reported as “inactive”.
For `C/C=C(\C)C(=O)O[C@H]1C=CC(=O)O[C@H]1/C=C/[C@@H](O)[C@H](C)O`, the Potency (Tov112D) was “inactive”.
With `CCN(CC)C(=O)c1ccc(Nc2nc(OCC3CCCCC3)c3[nH]cnc3n2)cc1` the Potency (Tov112D) was “inactive”.
With `C=C1C(=O)OC2/C=C(\CO)CC/C=C(\C=O)C(OC)C(OC(=O)C(C)CC)C12` (stereo not given) the Potency (Tov112D) was “inactive”.
In the case of `CC1(C)CN(C(=O)c2ccc(-c3cccc4nc(NC(=O)C5CC5)nn34)cc2)C1`, the Potency (Tov-21-G) is reported as “inactive”, the Potency (Tov112D) is reported as “inactive” and the Potency ([1]; HiBiT) is reported as 7.87 µM (active). The activity change, negative = inhibition [1] was 3.01%.
In the case of `COc1cc2nc(N3CCN(C(=O)c4ccco4)C4CCCCC43)nc(N)c2cc1OC` (stereo not given), the Potency (Tov112D) is reported as “inactive”.
For `O=C1NC(=O)C(c2cnc3ccccn23)=C1c1cn2c3c(cc(F)cc13)CN(C(=O)N1CCCCC1)CC2`, the Potency (Tov-21-G) was “inactive”, the Potency (Tov112D) was “inactive” and the activity change, negative = inhibition [1] was -0.987%.
